Assay outcomes (PubChem BioAssay)
EBV gp42 block – blocks Epstein-Barr virus glycoprotein 42 binding | Q1HVG2 | Fluorescence polarization binding assay, mP read-out | inhibition, % (tested at 21.74 µM) | actives 0.42% (n = 220,000) | AID 1085; in the data active means inhibition above about 50%
GLD-1 TGE inh – GLD-1-TGE RNA interaction inhibition (C. elegans); purified GLD-1 + fluorescein TGE RNA, fluorescence polarization; inhibition, % at 5.96 µM; actives 0.44% (n = 320,000); AID 2280;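 active means percent inhibition above a per-plate cutoff, the plate mean of test compounds plus 3 SD, cut at about 30% in these data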;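 further: 0% = DMSO wells with GLD-1 and probe and 100% = wells lacking GLD-1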
MEX-5 binding – C. elegans MEX-5 TCR-2 RNA binding activity; MEX-5/FITC-TCR2 RNA binding, fluorescence polarization; hits give low values; activity score (negative = inhibition of binding), % at 10 µM; actives 0.38% (n = 300,000); AID 1832;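 active means inhibition past about -25% in most replicates, and total fluorescence under double the plate's negative control median, limit read from the data; inconclusive means replicates evenly split on the limit, or fluorescence at least double controls; inactive means too little inhibition in most replicates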;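 further: 0% = DMSO and -100% = 5 µM competing unlabeled TCR2 RNA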
MCL1 BIM primary – inhibitors of human MCL1 binding to BIM-BH3 peptide; Q07820; GST-MCL1 / FITC-Bim-BH3 fluorescence polarization; inhibition, % at 10.9 µM; actives 0.68% (n = 320,000); AID 2057;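 active means inhibition above the mean inhibition of all tested compounds plus 3 SD, set per campaign, cut at about 40% in these data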;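 further: 0% = DMSO wells and 100% = unlabeled Bim-BH3 peptide control; higher means more loss of mP so more displacement of Bim peptide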
Target sequence (Q07820 whole entry, looked up): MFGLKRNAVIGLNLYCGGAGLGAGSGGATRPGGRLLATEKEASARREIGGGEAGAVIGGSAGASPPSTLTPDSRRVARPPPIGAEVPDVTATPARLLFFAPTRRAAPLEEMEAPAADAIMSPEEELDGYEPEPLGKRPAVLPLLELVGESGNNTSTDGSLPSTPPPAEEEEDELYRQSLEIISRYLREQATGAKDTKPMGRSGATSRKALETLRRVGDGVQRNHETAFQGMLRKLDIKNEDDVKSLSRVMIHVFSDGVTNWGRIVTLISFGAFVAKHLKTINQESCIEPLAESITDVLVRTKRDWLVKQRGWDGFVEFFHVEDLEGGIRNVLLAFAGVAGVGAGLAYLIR
Bcl-xL primary – inhibitors of human Bcl-xL | Q07817 | GST-Bcl-xL / FITC-Bim BH3 peptide fluorescence polarization | inhibition, % at 10.9 µM | actives 0.7% (n = 320,000) | AID 2129;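 active means inhibition above the mean of all tested compounds plus 3 SD, cutoff set per campaign, cut at about 30% in these data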;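 further: 0% = DMSO wells and 100% = unlabeled Bim-BH3 peptide competitor; inhibitors lower millipolarization by displacing the labeled peptide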
Target sequence (Q07817 whole entry, looked up): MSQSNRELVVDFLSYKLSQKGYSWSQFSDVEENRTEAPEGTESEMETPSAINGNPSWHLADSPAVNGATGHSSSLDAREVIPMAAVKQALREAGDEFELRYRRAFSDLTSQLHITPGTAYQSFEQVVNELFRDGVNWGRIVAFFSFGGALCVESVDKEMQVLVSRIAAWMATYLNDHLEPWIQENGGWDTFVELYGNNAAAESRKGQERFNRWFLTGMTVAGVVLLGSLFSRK
* marks the source's active call; other numbers are inactive results; ? = inconclusive; . = no result given. This is a sample that favours compounds with a hit; in the whole collection about 1.3% have one here.

SMILES	EBV gp42 block	GLD-1 TGE inh	MEX-5 binding	MCL1 BIM primary	Bcl-xL primary
CN1C(=O)/C(=C\c2ccc(N(C)C)cc2)OC1=S	.	.	-89.4*	.	.
Cc1cccnc1NC(=O)c1ccc(COc2ccccc2)o1	.	-0.7	0.2	-0.7	1.3
Cc1ccc(C(=O)NC(=S)NNS(=O)(=O)c2ccc(C)cc2)cc1	-8.2	6.4	-1.5	0.8	-2.1
O=C(CSc1nnc(-c2ccncc2)n1CC1CCCO1)Nc1cccc(O)c1 (stereo unspecified)	-11.2	6.6	3.0	-1.8	-4.3
Cc1ccc2[nH]c(C(=O)NCCN3CCCC3)cc2c1	.	-0.9	4.0	6.8	2.5
O=C(NCc1cccc(C(F)(F)F)c1)c1cccc2c1C(=O)c1ccc(N3CCC(Cc4ccccc4)CC3)cc1S2(=O)=O	.	128.0*	.	.	.
CCc1ccc(-c2ccc(SCC(=O)Nc3nnc(C)s3)nn2)cc1	1.0	1.5	-0.4	5.4	3.8
N=c1c(C(=O)NCC2CCCO2)cc2c(=O)n3ccccc3nc2n1Cc1cccnc1 (stereo unspecified)	-18.6	10.4	-44.4*	33.9	36.5*
Cc1ccc(C(=O)O[C@H](C(=O)O)[C@H](OC(=O)c2ccc(C)cc2)C(=O)O)cc1	.	-1.5	3.7	-4.4	-5.6
COC(=O)CCC(=O)OC1(C)C(=O)C=C2C=C(C3CC3)N(CCCCO)C=C2C1=O (stereo unspecified)	-2.0	16.1	0.8	19.3	21.8
CC(=O)Nc1ccc(NC2=Nc3ccccc3N3C2=Nc2c(c(C)nn2-c2ccccc2)C3c2ccccc2)cc1 (stereo unspecified)	70.8*	1.2	-8.2	-4.4	-5.5
COCCN1CN(S(=O)(=O)c2ccc(Cl)cc2)c2nc3ccccc3nc21	-1.1	7.3	1.9	2.5	1.9
CCN(CC(=O)Nc1c(C(=O)OC)[nH]c2ccccc12)c1ccc2c(c1)OCO2	3.2	2.8	-5.8	37.0	44.3*
N#Cc1c(C#N)c(O)c2ccccc2c1O	68.3*	16.2	-22.6	44.4*	44.8*
CCN(CC)c1ccc(N)cc1	.	-9.0	.	-13.3	-3.6
O=S(=O)(c1cc(F)ccc1F)N1CCN(C2CCCCC2)CC1	.	2.9	-2.4	2.4	5.2
Cn1c(C(=O)NCCCN2CCOCC2)cc2c(=O)n(C)c3ccccc3c21	4.0	0.6	-41.7*	1.2	3.1
O=C(CSc1n[nH]c(=O)[nH]c1=O)Nc1ccc2c(c1)C(=O)c1ccccc1C2=O	63.6*	19.6	-0.1	40.0*	33.7*
Cc1ccc(S(=O)(=O)c2cc3c(=O)n4ccccc4nc3n(CCc3ccccc3)c2=N)cc1	.	4.4	-32.4*	-4.0	-0.4
O=[N+]([O-])c1ccc(/C=N/n2c(CO)nc3ccccc32)s1	53.1*	-8.9	-34.8*	27.7	18.1
Cc1ccc(C(=O)C(C)N2C(=O)NC(C)(c3ccccc3)C2=O)cc1 (stereo unspecified)	-7.2	2.4	2.3	-5.6	-4.8
Cc1c(S(=O)(=O)c2ccccn2)c(N)n(Cc2ccccc2)c1C	3.7	22.2	-1.8	47.0*	55.2*
CCOC(=O)c1cc(NC(=O)c2ccccc2)c(=O)oc1-c1ccccc1	-21.4	-2.5	0.9	4.5	0.1
CC(Sc1nc(C2CC2)n(-c2ccccc2)n1)C(=O)c1c(N)n(C)c(=O)n(C)c1=O (stereo unspecified)	.	-3.6	-1.4	-2.1	4.2
Cc1ccc(NC(=O)CCNC(=O)c2ccco2)cc1Cl	.	-6.7	-1.3	-8.7	-7.4
SMILES	EBV gp42 block	GLD-1 TGE inh	MEX-5 binding	MCL1 BIM primary	Bcl-xL primary
O=C1C2C3C=CC(C3)C2C(=O)N1CNc1ccc(O)cc1 (stereo unspecified)	-16.1	15.5	-1.2	33.6	30.3*
c1ccc(CCn2nnnc2CN2CCCc3ccccc32)cc1	11.4	5.1	-6.3	41.5*	41.5*
COc1ccc(-c2nnc(Nc3ccc(S(=O)(=O)Nc4nccs4)cc3)c3ccccc23)cc1	51.8*	.	1.1	.	.
N=c1c(C(=O)NC2CCCCC2)cc2c(=O)n3ccccc3nc2n1CCc1ccccc1	.	1.1	-25.8*	6.5	10.7
CN(C)CCNC(=O)c1sc2nc(-c3ccccc3)cc(C(F)(F)F)c2c1N	.	-32.7	6.4	-8.9	1.1
CN1/C(=N\O)c2cccc3cccc1c23	3.9	14.7	1.1	15.1	10.2
CN(C)c1ccc(/C=C2\N=C(C(C)(C)C)OC2=O)cc1	.	-62.7	-42.9*	-30.0	-16.0
Cc1cc(NC(=O)CSc2nc3c(c(=O)n2CCc2ccccc2)SC(C)C3)no1 (stereo unspecified)	2.6	-5.2	-0.4	0.5	31.0*
COc1ccc(N=Cc2cc(Cc3ccccc3Cl)cc([N+](=O)[O-])c2O)cc1OC	104.2*	5.8	-2.4	-18.1	-11.5
CNC(=O)Nc1cc(NC(=O)NC)cc(C(F)(F)F)c1	-0.4	8.1	-1.3	9.4	9.2
O=[N+]([O-])c1cccnc1-n1cnc2ccccc21	-7.0	5.9	-0.8	5.0	3.4
CCNC(=O)c1c(N)sc2c1CCCCC2	5.2	23.8	-7.2	38.5	38.7*
COCCn1c(=S)[nH]c2ccc(N(C)C)cc2c1=O	21.6	17.0	-2.4	31.0	32.2*
Cc1cc(C(=O)NNC(=O)CCCCC(=O)NNC(=O)c2cc(C)[nH]n2)n[nH]1	1.6	7.1	-36.9*	11.1	-1.4
C[n+]1cccc(C2C(C#N)=C(N)Oc3c2ccc2ccccc32)c1 (stereo unspecified)	14.9	5.0	-9.2	30.2	38.8*
Cc1[nH]c2ccc(C(=O)NCCN3CCOCC3)cc2c1C	.	-6.1	-1.6	-6.9	-8.6
O=C(c1ccccc1)c1ccc2c(c1)OCCOCCOCCO2	4.2	4.1	-1.9	-4.3	0.0
O=C(CCCc1nc(-c2ccc(Cl)cc2)no1)NC1CCCCC1	.	6.5	-0.3	5.7	2.5
O=C(N/C(=C\c1ccco1)C(=O)N1CCCC1)c1ccccc1	.	7.3	-0.7	40.9*	40.5*
COc1cc(N)ccc1C(=O)O	-11.3	1.0	-1.7	0.8	3.8
O=C(COc1ccccc1Cl)c1ccc[nH]1	57.4*	2.6	0.1	34.2	10.0
Cc1ncc(CO)c(/C=N/NC(=O)c2cc(O)c(O)c(O)c2)c1O	-18.5	.	-39.1*	.	.
COc1ccccc1/C=C/C=C1\Oc2c(ccc(O)c2CN(C)C)C1=O	-43.4	-6.5	?	42.4*	53.5*
O=[N+]([O-])c1cc(/C=N\Nc2nccs2)ccc1O	92.7*	.	-100.3*	.	.
COc1ccc(NC(=O)Cn2c3ccccc3c3nc4n(c(=O)c32)CCS4)cc1	-23.8	1.5	0.0	4.4	5.6
CC(C)c1ccc(Nc2c([N+](=O)[O-])c(=O)n(C)c3ccccc23)cc1	4.4	4.2	2.5	3.1	6.6
CC(=O)c1c(C)[nH]c(C(=O)COC(=O)CN(C)S(=O)(=O)c2ccc(Cl)cc2)c1C	-21.3	4.9	2.2	-15.2	-4.7
O=C(NNc1ccccn1)C(=O)NNS(=O)(=O)c1ccc(F)cc1	-6.1	-5.0	-31.0*	-1.4	-1.1
CCn1c(=N)c(S(=O)(=O)c2ccc(C)cc2)cc2c(=O)n3ccccc3nc21	-10.5	-7.9	?	5.7	5.7
